Most compounds without a hit are left out; they make up all but 6.5% or so of the library.
HT1080-NT tox – kills 2HG-producing HT-1080-NT fibrosarcoma cells. hit rate 1.6% among 360,000. HT-1080-NT fibrosarcoma viability, CellTiter-Glo ATP luminescence, 48 h. AID 686970. Potency, µM (titrated, usually from 46.1 µM), for inactives: top-dose activity, negative = less viability, most hits filed as cytotoxic;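 further: NT is the 2HG producing partner of a matched IDH1 knockdown line; potency means the concentration at half of the fitted maximal effect; 0% = DMSO-treated cells and -100% = media-only wells without cells; nearly all actives have a fitted effect of over 55% in size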
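Viability of the 2HG-overproducing fibrosarcoma line after 48 hours of compound exposure at 37 degrees C was determined by luminescence with CellTiter-Glo, and concentration-effect curves were then fitted and categorized.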
HT1080 IDH1KD tx – kills HT-1080 cells with IDH1 knockdown | HT-1080 IDH1 knockdown viability, ATP luminescence, 48 h | Potency, µM (titrated, usually from 46.1 µM), for inactives: top-dose activity, negative = toxicity, most hits filed as cytotoxic | hit rate 2% among 360,000;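 further: potency means the concentration at half of the fitted maximal effect; 0% = DMSO wells and -100% = cell-free medium wells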
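Knockdown cells (IDH1KD HT-1080) received compounds 2 h after plating at 750 cells/well and were kept 48 h at 37 °C in 5% FBS RPMI. A CellTiter-Glo luminescence read gave % activity for curve fitting.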
HepG2 viability – counter-screen for TGF-b inhibitors: cytotoxicity in HepG2 cells | hit rate 0.76% among 410,000 | Potency, µM (highest dose often 46.1 µM), for the others: at the top dose activity change, negative = cytotoxicity, hits mostly cytotoxic | HepG2 CAGA-GFP viability, ATP luminescence, 18 h; further: potency means the concentration at half of the fitted maximal effect
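CellTiter-Glo luminescence gave cytotoxicity after 18 hours at 37 degrees C. The cells were HepG2 CAGA-GFP in 1% FBS DMEM, stimulated with 500 pg/mL TGF-beta after compound addition. %Activity was normalised to no-cell wells (complete cell-killing) and DMSO (no toxicity), and curves were fitted and classified.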
IL-1B inflam inh – inflammasome signaling inhibition, IL-1 beta readout. hit rate 4.7% among 360,000. AID 743279. activity change, % at 57.5 µM. THP-1 LPS/ATP IL-1B secretion, AlphaLISA, 16 h; active compounds read low; in the data active means activity change below about -50%; inconclusive means mostly about -30% to -49%; further: on the % scale 0 is the no-effect control and ±100 the full control effect
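THP-1 cells pretreated 1 hr with compounds (up to 57.5 uM final), then stimulated with LPS (250 ng/mL final) plus ATP (1.25 mM final); secreted IL-1B measured by AlphaLISA after 16 hr, decreased signal indicating inhibition.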
TGFb SMAD3 inh – TGF-b pathway inhibition. HepG2 CAGA-GFP TGF-b/SMAD3 reporter, GFP fluorescence, 18 h; TGF-beta stimulated, 500 pg/mL final. Potency, µM (doses to about 46.1 µM), without a hit: at the top dose activity, negative = inhibition, most hits filed as inhibitors. hit rate 1.2% among 410,000. AID 588855; further: potency means the concentration at half of the fitted maximal effect; on the % scale 0 is the no-effect control and ±100 the full control effect; nearly all actives have a fitted effect of over 65% in size
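Smad-responsive CAGA-GFP expression was quantified in HEPG2 cells exposed to compounds and 500 pg/mL final TGF-beta for 18 h at 37 degrees C; unstimulated wells defined full inhibition.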
Giardia kill – Giardia lamblia killing | Giardia lamblia trophozoite viability | activity change, % at 7.66 µM, hits read low | hit rate 0.15% among 340,000 | AID 540267; in the data active means activity change below about -80%; inconclusive means between about -30% and that limit;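 further: parasites exposed to compound for two days anaerobically before the ATP read; on the % scale 0 is the no-effect control and ±100 the full control effect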
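Trophozoite viability was measured as ATP-dependent luminescence, read 15-30 min after reagent addition. Before that, parasites at 100 cells/well were exposed to compounds for 48 h, anaerobically, at 37 deg C.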
Starred values were filed as active, the others as inactive; i = inactive; u = inconclusive; x = no result given. Unless noted, the call rests on the fitted dose curve; in most records, active means well fitted curve in the direction sought with a large enough effect; inconclusive means small, poorly fitted or top-dose-only effect, or another doubt; inactive means no such curve, though single readings can be large; an effect the other way counts as inactive or inconclusive.

SMILES	HT1080-NT tox	HT1080 IDH1KD tx	HepG2 viability	IL-1B inflam inh	TGFb SMAD3 inh	Giardia kill
Cc1ccccc1-c1ocnc1C(=O)Nc1ccccc1NC(=O)c1ccccn1	3.7µM*	u	-77%	-3	11µM*	14
Nc1ccc(C(=O)N2CCCC2)cc1CS(=O)(=O)c1ccc(Cl)cc1	18%	5%	9%	16	5%	6
CCOc1ccc(NC(=O)C2CCCN(S(=O)(=O)c3ccc4[nH]c(=O)ccc4c3)C2)cc1 (configuration not stated)	-4%	-6%	-16%	25	u	-6
O=C(CN1C(=O)CCC1=O)Nc1nc(-c2ccccn2)cs1	-8%	-1%	-7%	-22	-5%	-2
CCn1cc(CN2CCCC(CNS(=O)(=O)c3ccc(OC)cc3)C2)cn1 (configuration not stated)	0%	-11%	9%	i	12%	9
S=C(Nc1ccc2nsnc2c1)N1CCCCC1	u	u	7%	-64*	-2%	-1
O=C(O)CCCn1cc(NC(=O)c2cccc(F)c2)cn1	1%	4%	17%	5	0%	-6
CC1=C(C(=O)OCC2CCCCC2)C(c2ccccc2F)CC(=O)N1 (configuration not stated)	x	x	-38%	x	u	x
Cc1ccc(C)n1-c1c(C(=O)NCC(C)c2ccccc2)sc2ncccc12 (configuration not stated)	x	x	-39%	x	11µM*	x
O=C(CS(=O)(=O)c1ccc(F)cc1)NCc1ccccc1	0%	17%	15%	-10	9%	-2
Cc1ccc(C(C(=O)NCC2CCCO2)N(C(=O)c2snc(C(N)=O)c2N)c2ccc(C)c(C)c2)o1 (configuration not stated)	8%	-2%	0%	-28	16%	-4
CN(NC(=O)c1ccccc1F)c1ncccc1[N+](=O)[O-]	4%	-2%	8%	0	23%	-1
CCCCN(C)CC(O)Cn1cc(/C=C/C(=O)c2ccc(C)cc2)c2ccccc21 (configuration not stated)	u	u	13µM*	u	18µM*	25
COc1ncccc1C(=O)NC1CCCc2c1cnn2-c1cc(C)cc(C)c1 (configuration not stated)	-25%	-27%	-16%	-56*	-2%	-10
O=C(Nc1ccc(OC(F)(F)F)cc1)C(Cc1ccccc1)NS(=O)(=O)c1cccc2nsnc12 (configuration not stated)	x	x	-34%	x	-32%	x
CCc1sc(C(=O)Nc2ccc(N3CCOCC3)cc2)cc1C	u	u	-3%	-64*	17%	-3
Brc1ccc2c(c1)C(C1=NCCN1)c1ccccc1CS2 (configuration not stated)	0.82µM*	1µM*	-15%	u	-13%	3
COc1ccccc1N1CCN(C(=O)C2c3ccccc3Oc3ccccc32)CC1	4.1µM*	1.8µM*	0%	24	u	-2
CC1(c2ccccc2)NC(=O)N(CC(=O)Nc2cccc(/C=C/c3ccccn3)c2)C1=O (configuration not stated)	u	u	-8%	-53*	-17%	17
COc1ccc(-c2cc(C)no2)cc1S(=O)(=O)Nc1ccccc1	u	16µM*	-4%	-12	-10%	19
Cc1nc2ccccc2n1Cc1ccccc1	-2%	u	-20%	53	-28%	-3
Cc1ccc(C)c(C(C)NC(=O)c2ccc(Br)o2)c1 (configuration not stated)	-3%	2%	-2%	-57*	2%	-6
Cc1cc2c(=Cc3ccc(N(C)C)cc3)c3ccccc3n2[n+]1C	15µM*	4.6µM*	-29%	-2	6.3µM*	-11
Cc1nn(-c2ccccc2)c(Cl)c1/C=C(\C#N)C(=O)NC(C)C	-16%	-11%	-22%	-102*	3%	11
O=c1[nH]c2ccccc2c(O)c1O	18µM*	u	-9%	-92*	-15%	9
SMILES	HT1080-NT tox	HT1080 IDH1KD tx	HepG2 viability	IL-1B inflam inh	TGFb SMAD3 inh	Giardia kill
CSc1ccccc1OCc1cc(C(=O)NC(C)Cc2cccc(C)n2)no1 (configuration not stated)	-3%	-8%	-15%	-57*	0%	-5
COc1ccc(NC(=O)CCC(=O)c2cccs2)cc1Cl	16%	3%	-2%	2	3%	-21
CN(C)CCCNc1nc2cc(-c3ccsc3)sc2c(=O)n1C	u	u	1%	u	-20%	x
Cc1ccc(C)c(Nc2cc(C(=O)NCc3cccnc3)c3ccccc3n2)c1	-18%	-24%	12%	-73*	-3%	-4
CCCCN(CCCNC(=O)c1ccc(CS(=O)(=O)c2ccc(OC)cc2)o1)Cc1ccccc1	-2%	-1%	-23%	0	-14%	12
Cn1cc([N+](=O)[O-])c(C(=O)Nc2cc(Oc3cccnc3)cc([N+](=O)[O-])c2)n1	21µM*	18µM*	-83%	-96*	13µM*	5
COc1cccc2c(SCC(=O)N/N=C/c3ccccc3)cc(C)nc12	-1%	-8%	-10%	0	0%	-3
CCN1/C(=C/C=C/c2sc3ccccc3[n+]2CC)Sc2ccccc21	1.6µM*	1.5µM*	-32%	-105*	u	-26
COc1ccc(-n2cc(-c3ccccc3)c3c(NCCCN4CCOCC4)ncnc32)cc1	21µM*	18µM*	-20%	-16	10%	3
COc1ccccc1Cc1c(-c2ccc(OC)c(OC)c2)nc2ccc(Cl)cn12	u	u	-6%	-28	u	x
COc1ccc(C(=O)Nc2ccc3[nH]ccc3c2)cc1OC	-12%	-17%	7%	-27	22%	-16
Cc1cc(-c2ccccc2)nc(N/N=C/c2ccc([N+](=O)[O-])cc2)n1	-9%	-9%	-2%	-87*	22%	-13
